The values below come from PubChem BioAssay AID488922 (Johns Hopkins Ion Channel Center, 2010).

Hit rate of the full screen: of about 310,000 compounds, about 3,800 (1.2%) were called active.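 The calls were made as follows: active = ratio B-score over 3 SD below the library mean, with starting fluorescence within 5 SD of its mean; inactive = the rest, inconclusive results apart.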 The full list was thinned out, with actives kept by preference.

In the assay the target is Potassium channel subfamily K member 9 (Homo sapiens) (UniProt Q9NPC2). Put plainly: KCNK9 potassium channel inhibitors, primary screen, HEK293 cells, thallium flux (AID 488922).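 As to B-score: negative B-score means less thallium flux so channel inhibition.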 The settings on record: HEK293 KCNK9, FluxOR thallium flux fluorescence, at 10 µM; hits give low values.
Sequence of Potassium channel subfamily K member 9 (Homo sapiens) (Q9NPC2 whole entry, looked up): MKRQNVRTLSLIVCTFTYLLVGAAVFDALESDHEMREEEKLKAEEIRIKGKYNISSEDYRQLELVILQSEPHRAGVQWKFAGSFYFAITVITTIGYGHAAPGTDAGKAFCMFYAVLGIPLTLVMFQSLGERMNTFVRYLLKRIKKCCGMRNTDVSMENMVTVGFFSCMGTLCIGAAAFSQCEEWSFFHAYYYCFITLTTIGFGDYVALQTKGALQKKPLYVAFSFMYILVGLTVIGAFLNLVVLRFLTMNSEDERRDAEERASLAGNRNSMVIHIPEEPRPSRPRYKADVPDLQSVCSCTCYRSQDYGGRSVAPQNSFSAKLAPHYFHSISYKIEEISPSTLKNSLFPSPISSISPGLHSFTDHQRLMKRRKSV
`COCc1cc(C(C)=O)ccc1OC`: the B-score result was “inactive”.

On to `Cc1cc(C)n(CCNS(=O)(=O)c2ccc(Cl)cc2)n1`, for which the B-score result is “inactive”.

On to `CC(Sc1nc2cc(Cl)ccc2s1)C(=O)Nc1ccc2c(c1)OCO2` (centres undefined), for which the B-score is -7.35 (active).

On to `CCOc1cc(C)c(Cl)cc1S(=O)(=O)n1nnc2ccccc21`, for which the B-score entry is “inactive”.

In the case of `Cc1cc(=O)[nH]c(N/N=C/c2ccc3c(c2)OCCO3)n1`, the B-score entry was “inactive”.

`O=C(CN(c1ccccc1)S(=O)(=O)c1ccc(Cl)cc1)Nc1ccccc1C(=O)N1CCCC1`: the B-score result was “inactive”.

`Cc1ccc(NC(=O)NC(=O)c2ccccc2)cc1F`: the B-score result is “inactive”.

Take `Cn1c(C(=O)OC(C(=O)NC2CCCCC2)c2ccccn2)cc2sccc21` (centres undefined): the B-score entry was “inactive”.

On to `CCOc1c(OC)cccc1C(=O)NCC1(c2ccccc2)CCCC1`, for which the B-score result was “inactive”.

On to `COc1ccc(OC)c(CNC(=O)CCc2nc(-c3cccs3)no2)c1`, for which the B-score entry is “inactive”.

In the case of `O=C(NC1CCC(O)CC1)c1ccccc1OCc1ccc(F)cc1` (centres undefined), the B-score result is “inactive”.

For `CCCCC(=O)Nc1c2c(nn1-c1ccc([N+](=O)[O-])cc1)CS(=O)(=O)C2`, the B-score entry was “inactive”.

`O=C(/C=C/c1cccs1)c1cc(Cl)ccc1OC(=O)N1CCOCC1`: the B-score entry was “inactive”.

Regarding `Cc1nn(CC(=O)Nc2nc3ccccc3s2)c(C)c1[N+](=O)[O-]`, the B-score is -10.4 (active).

With `O=C1[C@H]2[C@@H](c3ccc(Cl)cc3)N3C(=O)N(c4cccc(F)c4)C(=O)[C@@]3(Cc3ccccc3)[C@H]2C(=O)N1C1CCCCC1`, the B-score result was “inactive”.

`Cc1c(NS(=O)(=O)c2ccc(NC3CCCC3)c([N+](=O)[O-])c2)c(=O)n(-c2ccccc2)n1C`: the B-score result is “inactive”.

For `CCc1cc2c(=O)n(-c3ccccc3)c(SCC(=O)O)nc2s1`, the B-score result is “inactive”.

`COc1cccc(CNc2nc(C(F)(F)F)nc3ccccc23)c1`: the B-score is -8.03 (active).

For `CCNC(=O)NC(=O)C(C)OC(=O)c1cc(S(=O)(=O)N2CCCCCC2)ccc1OC` (centres undefined), the B-score entry is “inactive”.

On to `COc1ccccc1C(=O)OCC(=O)NCCNC(=O)COC(=O)c1ccccc1OC`, for which the B-score entry is “inactive”.

Regarding `Cc1cccc(NC(=O)c2sc3nc(N4CCOCC4)c4c(c3c2N)CCCC4)c1`, the B-score entry is “inactive”.

Take `Cc1cccc2cc(CN(Cc3ccc4c(c3)OCO4)Cc3nnnn3C3CCCC3)c(=O)[nH]c12`: the B-score entry was “inactive”.

For `Cc1c(C(=O)NC2CCCCC2)oc2ccccc12`, the B-score entry is “inactive”.

With `CCOC(=O)N1CCN(C(=O)c2ccc3c(c2)N(Cc2ccc(C)cc2)CCS3)CC1`, the B-score result is “inactive”.

For the molecule `CCC1Nc2ncnc(N3CCN(c4ccccc4)CC3)c2N(Cc2ccc(Cl)cc2)C1=O` (centres undefined), the B-score result was “inactive”.

Consider `CC(c1ccccn1)N(CCN(C)C)C(=S)Nc1ccccc1F` (centres undefined), for which the B-score entry was “inactive”.

As to `CN(c1ccccc1)c1ccc(/C=c2\s/c(=C(/C#N)C(=O)C(C)(C)C)n(Cc3ccco3)c2=O)cc1`, the B-score result is “inactive”.

Regarding `O=C(COC(=O)c1cc2c(s1)CCCC2)NCc1ccccc1Cl`, the B-score result is “inactive”.

Consider `CCN(CC(=O)NCC(=O)Nc1cccc(C)c1C)Cc1ccccc1`, for which the B-score entry was “inactive”.

Consider `CC(=O)Nc1ccc(S(=O)(=O)N2CCC(NC(=O)c3ccccc3)CC2)cc1`, for which the B-score entry was “inactive”.

Regarding `CC(=O)c1ccc(NC(=O)CCNS(=O)(=O)c2cc(Br)cnc2N)cc1`, the B-score entry was “inactive”.

For `CCOC(=O)CSc1nc2c(sc(=S)n2CCc2ccccc2)c(=O)n1Cc1ccco1`, the B-score was -8.91 (active).

In the case of `CNC(C)C#Cc1ccc2sc3cc(OC)c(OC)cc3c(=O)c2c1` (centres undefined), the B-score entry was “inactive”.

As for `Cc1cnc(NC(=O)c2ccccn2)s1`, the B-score result is “inactive”.

Consider `Cn1nc(-c2ccccc2)c(CO)c1Sc1ccccc1`, for which the B-score result was “inactive”.

For the molecule `O=C(N/N=C/c1ccccn1)c1cccc(NC(=O)c2ccc(Cl)cc2)c1`, the B-score is -8.92 (active).

As for `Cc1cccc(NC(=O)CN2CCCN(S(=O)(=O)c3ccc(Br)s3)CC2)c1`, the B-score was -14.6 (active).

Regarding `Cc1nn(CC(=O)NCc2ccccn2)c(C)c1[N+](=O)[O-]`, the B-score entry was “inactive”.

`CCCC1NC(=S)NC(C)=C1C(C)=O` (centres undefined): the B-score entry is “inactive”.

Turning to `Cc1cccc(CC(=O)N2CCN=C2SCc2ccc([N+](=O)[O-])cc2)c1`, the B-score entry was “inactive”.

On to `COc1ccc(C2CC(c3cccs3)=NN2C(=O)CSc2nncs2)cc1OC` (centres undefined), for which the B-score result was “inactive”.

Consider `C=CCn1c(SCc2ccc(C(=O)NCCO)cc2)nc2ccccc2c1=O`, for which the B-score entry is “inactive”.

Regarding `CCOc1ncccc1C(=O)NCCc1ccc(OC)cc1`, the B-score entry was “inactive”.

Regarding `COc1cc(C(=O)OCC(=O)N(CC(C)C)C2CCS(=O)(=O)C2)ccc1OCC(C)C` (centres undefined), the B-score result was “inactive”.

Regarding `CN(Cc1ccccn1)Cc1nc(-c2ccc(Cl)cc2)no1`, the B-score entry is “inactive”.

On to `Cc1cs/c(=N\N=C\c2ccc(O)cc2)n1Cc1ccco1`, for which the B-score was -6.66 (active).

As for `Brc1ccc(-c2csc(N/N=C/c3ccc4c(c3)OCO4)n2)cc1`, the B-score entry was “inactive”.

As for `COc1ccc(C(=O)NN2C(=O)C3C(c4ccccc4)C=CC(c4ccccc4)C3C2=O)cc1` (centres undefined), the B-score is -8.93 (active).

For the molecule `Cc1ccc2nc(COc3ccc(N(C)S(=O)(=O)c4ccccc4)cc3)cc(=O)n2c1`, the B-score entry was “inactive”.

Turning to `CC(CC(=O)Nc1cc(C(F)(F)F)ccc1Cl)c1ccccc1` (centres undefined), the B-score entry was “inactive”.

Take `CC[C@]1(c2ccccc2OC)C(=O)N(C(=O)OC)N1C(=O)OC`: the B-score result was “inactive”.

In the case of `Cc1ccc(C2=Nc3c(ccc4ccccc34)C(c3ccncc3)=NN2)cc1`, the B-score is -10.7 (active).

Take `CCc1cc(=O)oc2cc(OCC(=O)N3CCCc4ccccc43)ccc12`: the B-score entry was “inactive”.

Regarding `NC(=O)c1c(NC(=O)c2ccccc2)sc2c1CCCC2`, the B-score entry was “inactive”.

As to `OC(c1ccc(Cl)cc1)C(CN1CCOCC1)c1ccccc1` (centres undefined), the B-score entry is “inactive”.

On to `CC(C)(C)c1ccc(CN2C(=O)c3ccccc3S2(=O)=O)cc1`, for which the B-score entry was “inactive”.

For `COc1ccc(OC)c(C(c2nnnn2C(C)(C)C)N2CCc3ccccc3C2)c1` (centres undefined), the B-score result is “inactive”.

Consider `COc1cnn(-c2ccc([N+](=O)[O-])cc2)c(=O)c1Cl`, for which the B-score entry was “inactive”.

Consider `CC1=C(C(=O)OCc2ccccc2)C(c2ccco2)n2ncnc2N1` (centres undefined), for which the B-score entry was “inactive”.

Turning to `CNS(=O)(=O)c1cccc(C(=O)NCC2CCCCC2)c1`, the B-score result is “inactive”.

Consider `O=C(Nc1ccccc1)c1ccco1`, for which the B-score result is “inactive”.

On to `O=C(CCl)NNc1nc(-c2ccccc2)c2cc(Cl)ccc2n1`, for which the B-score result is “inactive”.

In the case of `CSc1ccc(/C=C/C(=O)NC23CC4CC(CC(C4)C2)C3)cc1`, the B-score result was “inactive”.

Take `COC(=O)C1C(=O)NCC1c1ccc(C)cc1` (centres undefined): the B-score result is “inactive”.

As to `O=C(COC(=O)/C(=C/c1cccs1)c1cccs1)NCc1ccccc1Cl`, the B-score was -9.72 (active).

`CN(C)S(=O)(=O)c1cccc(NC(=O)Cc2ccsc2)c1`: the B-score result is “inactive”.

As for `Cc1noc(C)c1C(=O)Nc1ccccn1`, the B-score result was “inactive”.

On to `O=C(Nc1cccnc1)c1cc([N+](=O)[O-])ccc1Cl`, for which the B-score result is “inactive”.

For the molecule `COc1ccc(C2Nc3ccccc3C(=O)N2Cc2ccccc2)cc1Cn1nnc2ccccc21` (centres undefined), the B-score was -8.45 (active).

Take `CCC1=NN(C(=O)Cc2ccc([N+](=O)[O-])cc2)C(O)(c2ccc(Br)cc2)C1` (centres undefined): the B-score was -9.93 (active).

Consider `Cc1cc(C)c(C)c(S(=O)(=O)Nc2ccc(O)cc2)c1C`, for which the B-score result is “inactive”.

As to `Cc1ccc(CN(Cc2cccnc2)C(=S)Nc2cccc(Cl)c2C)cc1`, the B-score was -6.65 (active).

For `O=S(=O)(NCC1CCCO1)c1cnc(Cl)c(Cl)c1` (centres undefined), the B-score result was “inactive”.

On to `CCOc1ccc2[nH]c(=O)c(CN(Cc3nnnn3Cc3ccccc3)CC3CCCO3)cc2c1` (centres undefined), for which the B-score result is “inactive”.

As to `CC(C)Cc1nnc(NC(=O)CN2C(=O)NC3(CCCCC3)C2=O)s1`, the B-score result was “inactive”.

For `O=S(=O)(NC1CCCCC1N1CCCCC1)c1ccc(Cl)cc1` (centres undefined), the B-score result is “inactive”.

As to `COc1ccc(NC(=O)c2sc3nc(C)nc(N4CCN(c5ccccn5)CC4)c3c2C)c(OC)c1`, the B-score entry was “inactive”.

In the case of `Cc1ccc2c(c1)N(CC(=O)N(Cc1ccccn1)Cc1ccco1)C(=O)C(C(C)C)O2` (centres undefined), the B-score result was “inactive”.

For the molecule `CCOc1ccc(NC(=O)CN(C)C(=O)COc2cccc(CC)c2)cc1OCC`, the B-score entry was “inactive”.

Take `CCC(C)NC(=O)CN(C1CCCCC1)S(C)(=O)=O` (centres undefined): the B-score result was “inactive”.

Regarding `NC(=O)C1=C[C@@H](c2csc3ccccc23)C[C@@H](OCc2ccc(CO)cc2)O1`, the B-score result was “inactive”.

As to `CCCCCCCCn1c2c(c(=N)c3c1CCC3)CCCC2`, the B-score was -14.2 (active).

For `Cc1ccc(C2(C)NC(=O)N(CC(=O)Nc3ccccc3C(=O)N3CCCCC3)C2=O)cc1` (centres undefined), the B-score result is “inactive”.

Take `CC(C)c1c(C(=O)N/N=C/c2ccccc2C(=O)O)nnn1-c1nonc1N`: the B-score result was “inactive”.

As for `O=C(Nc1ccccc1Cl)/C(Cl)=C(\Cl)S(=O)c1ccccc1` (centres undefined), the B-score is -6.6 (active).

As for `COC(=O)Cc1ccc(N(Cc2ccccc2F)S(=O)(=O)c2ccc(Br)cc2)cc1`, the B-score is -6.88 (active).

In the case of `CCOC(=O)C1=C(C)Nc2sc(C(=O)c3ccc(Br)cc3)c(N)c2C1c1ccc(C(=O)OC)cc1` (centres undefined), the B-score is -9.37 (active).

On to `Cc1ccc(OCC(=O)Nc2ccc(NC(=O)c3cccs3)cc2)c(C)c1`, for which the B-score result was “inactive”.

Consider `O=C(NCCc1ccc(Cl)cc1)C1CCCN1C(=O)NCc1ccccc1` (centres undefined), for which the B-score result is “inactive”.

For the molecule `Cn1nc(C(F)(F)F)c2cc(C(=O)N3CCOCC3)sc21`, the B-score entry is “inactive”.

As to `O=C(c1ccc(Cn2cc([N+](=O)[O-])cn2)o1)N1CCCC1`, the B-score result is “inactive”.

As to `COc1ccc2[nH]c(=O)c(C3c4cc(OC)c(OC)cc4CCN3C(=O)c3ccco3)cc2c1` (centres undefined), the B-score entry was “inactive”.

With `CN1CCN(C2Cc3ccc(Cl)cc3Sc3ccc(F)cc32)CC1` (centres undefined), the B-score entry is “inactive”.

`COc1cccc(CN2CCNC(=O)C2CC(=O)N(C)CCc2ccccn2)c1` (centres undefined): the B-score entry was “inactive”.

Consider `O=C(CCSCCc1ccccn1)Nc1nccs1`, for which the B-score result is “inactive”.

`COc1ccc(NC(=O)C(=O)NCC(=O)Nc2cccc(C(F)(F)F)c2)cc1`: the B-score entry is “inactive”.

Consider `O=C(CN1C(=O)/C(=C\c2ccccc2F)SC1=S)Nc1nc2ccccc2s1`, for which the B-score was -7.2 (active).

For the molecule `CCOn1c(SC(C)C)nc2ccccc2c1=O`, the B-score entry is “inactive”.

Regarding `Cc1ccc(C(=O)Cc2nnc(C)s2)cc1`, the B-score result is “inactive”.

Turning to `CCCNC(=O)CSc1nc(Cc2ccccc2)nc2ccccc12`, the B-score was -7.59 (active).

For the molecule `CCOC(=O)C(NS(=O)(=O)c1ccc(C)cc1)(C(F)(F)F)P(=O)(OCC(C)C)OCC(C)C` (centres undefined), the B-score entry is “inactive”.

With `CC(C)CC(CO)N1CCN(C(=O)c2ccc(Cl)cc2Cl)CCC1=O` (centres undefined), the B-score entry is “inactive”.

Take `Cc1cc(C)c(S(=O)(=O)N(C)CC(=O)NCC2CCCO2)c(C)c1` (centres undefined): the B-score result was “inactive”.

Turning to `O=C(/C=C/Sc1ncn[nH]1)c1ccc(Cl)cc1`, the B-score result is “inactive”.
